This is a sample that favours compounds with a hit; in the whole collection about 12% have one here.
Lmaj promast = Leishmania major promastigote growth inhibition; Leishmania major promastigotes, resazurin fluorescence viability; inhibition, % at 10 µM; actives 9% (n = 200,000); in the data active = inhibition above about 50%;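 note: promastigotes grown with compound for 44 hours at 28 °C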
Arbovirus anti = antivirals against arbovirus infection | arbovirus infection cell-based antiviral screen | inhibition, % at 10 µM | actives 0.37% (n = 200,000) | AID 1251; in the data active = inhibition above about 30%
WT yeast gro inh = growth inhibition of WT yeast, mitochondrial fusion screen; mitochondrial fusion phenotypic screen, WT strain; inhibition, % at 10 µM; actives 2.1% (n = 190,000); AID 1362; in the data active = inhibition above about 58%; tested in S. cerevisiae
CHOP inhibitor = CHOP inhibition in unfolded protein response; CHO-K1 CHOP-promoter luciferase, tunicamycin-induced, 15-18 h; inhibition, % at 10 µM; actives 3.8% (n = 220,000);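 active = compounds that reduced the stress-induced luciferase reporter signal by more than about 70% of percent inhibition, limit read from the data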
A number is an active result; 0 = inactive; - = not tested or not shown.

SMILES	Lmaj promast	Arbovirus anti	WT yeast gro inh	CHOP inhibitor
N/C(=N\OC(=O)Cc1ccccc1)c1ccccc1Cl	0	0	0	0
CCCCCOC(=O)c1c(N)n(CCOC)c2nc3ccccc3nc12	99.9	0	0	0
CCOc1cc(CNCCO)cc(Br)c1OCc1cccs1	100.5	0	0	0
CC(C)(C)c1ccc(OCc2ccc(C(=O)N/N=C3\CC4CC=CC34)cc2)cc1 (stereo not drawn)	0	0	72	0
CCC(=O)Nc1c(C#N)c2nc3ccccc3nc2n1C1CCCCC1	0	0	0	0
CCOc1ccc(N(CC(=O)Nc2cccc(OC)c2)S(=O)(=O)c2c(C)noc2C)cc1	0	0	0	0
Cc1ccc2c(c1)C(c1ccc([N+](=O)[O-])cc1)=NNC(c1ccc(Br)cc1)=N2	53	0	0	94
Nc1cccnc1Sc1cccc(Cl)c1	0	0	0	0
Cc1ccc(S(=O)(=O)N2CCN(S(=O)(=O)N3CCCCCC3)CC2)cc1	0	0	0	0
CNc1ccccc(-c2ccc3cc4c(cc3n2)OCO4)c1=O	0	0	0	0
CCc1nn2c(NCCOC)cc(C)nc2c1-c1ccc(F)cc1	0	0	0	0
O=C(CNS(=O)(=O)c1ccc(Br)s1)NCC1COc2ccccc2O1 (stereo not drawn)	59	0	0	0
CCCC1=[N+](CC(=O)c2ccccc2)CCn2c(C)ccc21	90	0	0	0
O=C(CCSc1nc(-c2ccco2)cc(C(F)(F)F)n1)N1CCN(c2ccccn2)CC1	0	0	0	88
CC(C)(C)C1(O)CC(C(F)(F)F)=NN1C(=O)CCCc1ccccc1 (stereo not drawn)	0	0	0	88
CCOC(=O)c1sc(NC(=O)c2ccc(Br)o2)cc1C	0	0	0	0
CCCCCCCCCn1ccc(=N)cc1	-	-	-	76
Nc1c(S(=O)(=O)O)cc(Nc2ccc(Nc3nc(Cl)nc(Nc4ccc(S(=O)(=O)O)cc4)n3)c(S(=O)(=O)O)c2)c2c1C(=O)c1ccccc1C2=O	-	-	-	0
COc1ccccc1NC(=O)Nc1ccc(Cc2ccncc2)cc1	0	0	0	0
Oc1ccccc1N=Cc1c(O)ccc2ccccc12	-	-	-	0
NS(=O)(=O)c1cccc(NC(=O)CSc2nnc(-c3ccccc3F)n2C2CC2)c1	-	-	-	0
COc1ccc2[nH]c(C)c(CCNC(=S)Nc3ccc(F)cc3)c2c1	0	0	0	0
Cc1ccc(N(CC(=O)NCCSCc2ccco2)S(=O)(=O)c2ccc(F)cc2)cc1	69	0	0	0
CCOc1ccccc1NC(=S)NCc1cccn1C	0	0	0	0
CCOC(=O)C1CCN(C(c2cc3ccc(C)cc3[nH]c2=O)c2nnnn2C2CCCCC2)CC1 (stereo not drawn)	88	0	0	0
SMILES	Lmaj promast	Arbovirus anti	WT yeast gro inh	CHOP inhibitor
Cc1nnc(Sc2cc(C(=O)NC3CC3)c3ccccc3n2)s1	-	-	-	0
CCOC(=O)C1CCN(C(=O)C2CCN(S(=O)(=O)c3cc(Cl)ccc3Cl)CC2)CC1	0	0	0	0
CN(C)CCCN(C(=O)COc1ccccc1)c1nc2ccc(F)cc2s1	0	0	0	0
O=C(/C=C/c1ccc(Cl)cc1)N(Cc1ccccc1)C1CCS(=O)(=O)C1 (stereo not drawn)	0	0	0	0
O=C(O)c1cc(N/N=C/C(Cl)=C/c2ccccc2)ccc1Cl	0	0	0	0
Cc1cccc2cc(-c3nc4c(C)cccn4c3NCc3ccco3)c(=O)[nH]c12	0	0	0	0
O=[N+]([O-])c1cccc(-c2nnc(-c3ccccc3)o2)c1	0	0	0	80
Cc1ccc(S(=O)(=O)CC(=O)Nc2nc(-c3ccccc3)cs2)cc1	0	0	60.6	90.1
CCCCCCCCOC(=O)C[N+](C)(C)C/C=C(/C)Cl	67	0	0	0
CN1/C(=C\C(=O)Nc2cccc(Cl)c2)C(C)(C)c2ccccc21	0	0	78	0
O=S(=O)(c1ccccc1)N1CCC2(CC1)OCCO2	0	0	0	0
CCCCc1c(C)c(C#N)c2nc3ccccc3n2c1Cl	100	0	0	106
CCC1(C(=O)c2ccc(Cl)cc2)C2c3ccccc3OC(=O)C21C(=O)Nc1ccccc1 (stereo not drawn)	0	0	0	78
COc1ccc(C(NC(=O)c2cccnc2)c2cc(Cl)c3cccnc3c2O)cc1OC (stereo not drawn)	98	0	0	0
Cc1ccc(CSCCNC(=O)c2ccc(NS(C)(=O)=O)cc2)cc1	0	0	0	0
COc1cnc(-c2ccccn2)[nH]c1=O	0	0	0	0
COc1ccc(S(=O)(=O)N2CCOCC2)cc1NC(=O)CN1CCC(Cc2ccccc2)CC1	99.1	0	0	0
COC(C[C@@H](O)[C@H](C)[C@@H](O)COCc1ccccc1)OC	-	-	-	0
CC(=O)/C(N=Nc1ccc2c(c1)OCCO2)=C(\C)O	0	0	0	0
COc1ccc(CNC(=O)c2cc(-c3cc(C)ccc3O)n[nH]2)cc1	-	-	-	0
CCN(CC)S(=O)(=O)c1cc(C(=O)OCC(=O)NC2CCCc3ccccc32)ccc1C (stereo not drawn)	51.5	0	0	0
COc1ccc(C(c2nnnn2Cc2ccc(F)cc2)N2CCN(c3ccccc3)CC2)cc1 (stereo not drawn)	74	0	0	0
CC1=C/C(=N\Nc2ccccc2[N+](=O)[O-])CC(C)(C)C1	0	0	64	0
Cc1ccc2c(c1)cc(CN(Cc1cccnc1)C(=O)c1ccccc1)c1nnnn12	0	0	0	0
Cc1csc(NC(=O)c2nc3nc(C)cc(C)n3n2)n1	77	0	0	0
SMILES	Lmaj promast	Arbovirus anti	WT yeast gro inh	CHOP inhibitor
Cc1ccc(C(=O)NC(=S)Nc2ccc(NC(=O)c3cccs3)cc2)cc1[N+](=O)[O-]	0	0	0	0
O=[N+]([O-])c1ccccc1/C=C/C=N/n1c(-c2ccccc2)n[nH]c1=S	0	0	61	0
COc1ccc(CNC(=O)CCc2c(C)nc3cc(-c4ccccc4OC)nn3c2C)cc1	-	-	-	0
Cc1nn(S(=O)(=O)c2ccccc2)c(C)c1Sc1ccc([N+](=O)[O-])cc1	0	0	0	80.2
CCOC(=O)C1=C(N)OC2=C(C(=O)CC(C)C2)C1c1cccnc1 (stereo not drawn)	70	0	0	0
O=C1C(c2c(O)[nH]c3ccccc23)=Nc2ccccc21	-	0	0	0
CCNc1ccc(Br)cc(C(=O)/C=C/c2ccc(Cl)cc2Cl)c1=O	98	0	0	76
CN(C)CC(C)(C)CNC(=O)c1cc(=O)c2ccccc2o1	0	0	0	0
CC(C)CC(c1nnnn1C1CCCCC1)N1CCN(c2ncccn2)CC1 (stereo not drawn)	63	0	0	0
O=C1C(Cl)=C(NCCCO)C(=O)c2ccccc21	0	0	0	0
Cc1cc(Cl)c(S(=O)(=O)N2CCSCC2)cc1OCC(=O)NC1CCCCC1	0	0	0	0

Screening results: PubChem, several laboratories
